This is an account of results in PubChem BioAssay (NCATS).

Structures are written as SMILES. “And” between values parts separate entries of the source, which are not always exact repeats. Equal entries are not always repeated. Results filed as inconclusive are left out. The source made the active and inactive calls. Unless noted, calls come from the whole dose curve; as a rule, active = well fitted curve in the direction sought with a large enough effect; inconclusive = small, poorly fitted or top-dose-only effect, or another doubt; inactive = no such curve, though single readings can be large; an effect the other way counts as inactive or inconclusive.

The target in experiment [1] is ATP-dependent 6-phosphofructokinase (Trypanosoma brucei brucei) (UniProt O15648). In words: qHTS Assay to Find Inhibitors of T. brucei phosphofructokinase: hit validation (AID 492961).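 Note: luminescence reports ADP formed as PFK phosphorylates fructose-6-phosphate with ATP; series mostly up to about 51 µM; % is set by controls: 0 for no effect and ±100 for the full control effect.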 Put shortly: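 Inhibition of parasite PFK is measured as reduced ADP formation, quantified via luciferase after ATP depletion. Assay used 0.1 mM ATP, 0.5 mM F6P, 1.25 nM enzyme, 45 min incubation.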
ATP-dependent 6-phosphofructokinase (Trypanosoma brucei brucei), sequence (O15648 whole entry, looked up): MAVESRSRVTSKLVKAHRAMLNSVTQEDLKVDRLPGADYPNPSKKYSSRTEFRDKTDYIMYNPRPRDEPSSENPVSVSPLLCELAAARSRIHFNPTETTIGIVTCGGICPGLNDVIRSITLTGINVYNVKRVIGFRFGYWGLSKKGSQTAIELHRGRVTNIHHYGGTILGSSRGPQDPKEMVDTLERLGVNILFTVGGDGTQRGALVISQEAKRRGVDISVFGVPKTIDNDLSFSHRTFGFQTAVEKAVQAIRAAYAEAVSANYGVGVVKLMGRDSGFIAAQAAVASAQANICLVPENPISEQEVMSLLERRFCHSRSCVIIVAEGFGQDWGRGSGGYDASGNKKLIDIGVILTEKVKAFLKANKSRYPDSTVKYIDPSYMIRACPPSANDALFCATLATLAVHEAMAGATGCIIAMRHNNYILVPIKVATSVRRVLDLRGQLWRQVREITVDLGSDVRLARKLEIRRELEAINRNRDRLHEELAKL
In general terms: In qHTS, concentration-response curves come from the screen itself.

Experiment [2] deals with Beta-2 adrenergic receptor (Homo sapiens) (UniProt P07550). In words: qHTS validation assay of beta-arrestin-biased ligands of beta2-adrenergic receptor (AID 485366). Note: 0% is about no effect. Put shortly: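 Agonist activity is measured as luciferase luminescence downstream of beta-arrestin recruitment to recombinant beta2-AR in Tango cells. Exposure lasts 18 hr at 37 degrees C, and curves are categorized by r2, response size and activity.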
Beta-2 adrenergic receptor (Homo sapiens), sequence (P07550 whole entry, looked up): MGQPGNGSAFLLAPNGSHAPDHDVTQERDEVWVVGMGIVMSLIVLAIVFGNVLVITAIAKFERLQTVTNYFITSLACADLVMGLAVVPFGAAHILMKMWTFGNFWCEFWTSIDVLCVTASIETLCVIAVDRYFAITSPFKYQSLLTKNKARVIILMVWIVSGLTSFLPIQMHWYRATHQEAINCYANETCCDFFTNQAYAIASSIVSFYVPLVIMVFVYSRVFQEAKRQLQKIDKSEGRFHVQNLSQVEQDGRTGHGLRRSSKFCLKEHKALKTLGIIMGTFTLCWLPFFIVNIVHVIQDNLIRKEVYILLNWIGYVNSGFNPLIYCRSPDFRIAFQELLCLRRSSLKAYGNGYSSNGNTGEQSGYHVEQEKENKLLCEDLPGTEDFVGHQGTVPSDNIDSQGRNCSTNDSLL

Experiment [3] in a line: Quantitative high throughput screen for delayed death inhibitors of the malarial parasite plastid, 48 hour incubation (AID 488752). Note: nearly all actives have a fitted effect of over 65% in size. Note: potency is the fitted concentration of half-maximal effect. Put shortly:
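Cultures: infected erythrocytes at final 2% hematocrit and 0.1% parasitemia in Albumax-supplemented RPMI. Parasites express integrated firefly luciferase. Incubation with compound lasts 48 h before luminescent detection of remaining reporter activity.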

For experiment [4], the target named is Thioredoxin reductase 1, cytoplasmic (Rattus norvegicus) (UniProt O89049). In words: qHTS Assay for Substrates of Mammalian Selenoprotein Thioredoxin Reductase 1 (TrxR1) (AID 488772).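 Note: series mostly up to about 57 µM; 0% is about no effect; a drop in NADPH fluorescence below the no-compound background marks a TrxR1 substrate.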 Summed up: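 In this dual-purpose format, potential substrates are identified from the first fluorescence read after selenite addition, not from the 8-minute delta. Rat enzyme is preincubated with NADPH and then with compound at ~22 deg C.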

The target is the same in experiment [5]. In words: qHTS Assay for Inhibitors of Mammalian Selenoprotein Thioredoxin Reductase 1 (TrxR1) (AID 488773).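 Note: drop in NADPH fluorescence over an 8 min run after selenite addition; series mostly up to about 57 µM; % is set by controls: 0 for no effect and ±100 for the full control effect; nearly all actives have a fitted effect of over 40% in size.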 The settings on record: Potency: inhibition. Put shortly:
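Inhibition is scored from the loss of NADPH fluorescence between first and last reads of an 8-min kinetic run. Selenite (400 uM) was the substrate, added after 15 min compound preincubation at room temperature.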

The target of experiment [6] is M-phase phosphoprotein 8 (Homo sapiens) (UniProt Q99549). In words: qHTS Validation Assay for Inhibitors for MPP8 Chromodomain Interactions with Methylated Histone Tails (AID 488949). Note: nearly all actives have a fitted effect of over 55% in size. Note: potency is the fitted concentration of half-maximal effect. Put shortly:
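MPP8 (50 nM) was preincubated with biotinylated H3(1-18)K9me3 peptide (50 nM) in PBS pH 7.4, 0.01% Tween-20 for 30 min at room temperature, then with compounds for 30 min; binding was detected by AlphaScreen.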

Experiment [7] has as its target Chromobox protein homolog 1 (Homo sapiens) (UniProt P83916). In words: qHTS Validation Assay for Inhibitors of HP1-beta Chromodomain Interactions with Methylated Histone Tails (AID 488953). Note: nearly all actives have a fitted effect of over 50% in size. Note: potency is the fitted concentration of half-maximal effect. Summed up:
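Compounds pinned into a preassembled complex of HP1-beta and trimethyl-K9 histone H3(1-18) biotin peptide (50 nM each; PBS pH 7.4, 0.01% Tween-20). After 30 min, bead-based AlphaScreen detection followed.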

For experiment [8], the target named is Thyrotropin receptor (Homo sapiens) (UniProt P16473). In words: qHTS Assay for Antagonists of the Thyroid Stimulating Hormone Receptor (AID 488980). Note: series mostly up to about 58 µM; 0% is about no effect. Put shortly: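 HEK293 cells transfected with human TSHR, suspended in HEPES-buffered HBSS with 70 uM RO 20-1724, were treated with compounds plus TSH at EC80 (4 nM final). cAMP was measured by competitive HTRF (cryptate anti-cAMP antibody, cAMP-d2 acceptor).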
Thyrotropin receptor (Homo sapiens), sequence (P16473 whole entry, looked up): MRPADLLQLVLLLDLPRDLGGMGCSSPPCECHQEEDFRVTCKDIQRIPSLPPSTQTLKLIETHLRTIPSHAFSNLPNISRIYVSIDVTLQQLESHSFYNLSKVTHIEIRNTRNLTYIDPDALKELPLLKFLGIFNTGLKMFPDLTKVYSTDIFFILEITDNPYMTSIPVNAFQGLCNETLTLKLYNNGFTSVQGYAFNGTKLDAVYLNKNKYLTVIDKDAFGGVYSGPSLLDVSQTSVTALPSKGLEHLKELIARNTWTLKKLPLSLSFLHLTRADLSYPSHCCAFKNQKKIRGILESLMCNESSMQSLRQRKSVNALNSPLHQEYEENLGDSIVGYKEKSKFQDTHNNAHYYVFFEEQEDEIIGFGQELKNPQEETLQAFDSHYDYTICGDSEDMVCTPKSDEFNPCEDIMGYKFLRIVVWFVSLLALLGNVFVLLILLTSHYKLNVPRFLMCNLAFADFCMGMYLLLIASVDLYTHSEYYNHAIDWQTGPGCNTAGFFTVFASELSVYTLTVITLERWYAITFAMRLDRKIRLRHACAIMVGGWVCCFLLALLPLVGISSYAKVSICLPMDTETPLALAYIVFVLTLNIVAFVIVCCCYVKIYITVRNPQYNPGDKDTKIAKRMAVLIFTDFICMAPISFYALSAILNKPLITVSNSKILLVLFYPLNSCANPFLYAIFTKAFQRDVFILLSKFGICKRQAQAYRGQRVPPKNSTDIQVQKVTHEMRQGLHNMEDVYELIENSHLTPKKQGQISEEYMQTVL

The target in experiment [9] is D(1A) dopamine receptor (Homo sapiens) (UniProt P21728). In words: HTS Assay for Allosteric Agonists of the Human D1 Dopamine Receptor: Primary Screen for Potentiators (AID 488982). Note: 0% is about no effect. Put shortly: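 Tetracycline-induced HEK293 Trex D1 cells with forced coupling to calcium, loaded with no-wash calcium dye; kinetic fluorescence read 180 s after compound addition for agonism, then a further 180 s after an EC20 dopamine challenge for potentiation.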

Experiment [10] shares this target. In words: HTS Assay for Allosteric Agonists of the Human D1 Dopamine Receptor: Primary Screen for Antagonists (AID 488983).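 Note: calcium flux response to an EC80 dopamine challenge measured with no-wash dye; nearly all actives have a fitted effect of over 65% in size.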 Note: potency is the fitted concentration of half-maximal effect. Summed up:
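In this primary screen, compounds are applied to calcium-dye-loaded HEK293 T-REx cells with force-coupled D1 expression induced overnight at 30 C. An EC80 of dopamine follows the 180 s compound phase, and calcium is monitored for a further 180 s.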

Experiment [11] can be described thus: Validation screen for small molecules that induce genotoxicity in human embryonic kidney (HEK293T) cells expressing luciferase-tagged ELG1 (AID 493106). Note: 0% is about no effect. Summed up:
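In this validation screen, increased ELG1-luciferase signal flags compounds causing genetic stress. HEK293T reporter cells are treated 16 hr (37 °C, 5% CO2), developed with ONE-Glo for 30 min at room temperature, and imaged on a CCD-based reader.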

Experiment [12] addresses ATPase family AAA domain-containing protein 5 (Homo sapiens) (UniProt Q96QE3). In words: Validation screen for small molecules that inhibit ELG1-dependent DNA repair in human embryonic kidney (HEK293T) cells expressing luciferase-tagged ELG1 (AID 493107).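 Note: cells co-treated with the DNA-damaging agent 5-fluorouridine alongside compound; series mostly up to about 46 µM; % is set by controls: 0 for no effect and ±100 for the full control effect; inhibitors lower the ELG1-luciferase luminescence signal; nearly all actives have a fitted effect of over 70% in size.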 Put shortly: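 Compounds reducing 5-fluorouridine-driven ELG1-luciferase signal in HEK293T cells were scored; exposure lasted 16 hr at 37 °C with luminescence detected via ONE-Glo.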

For experiment [13], the target named is Thyrotropin-releasing hormone receptor (Homo sapiens) (UniProt P34981). In words: qHTS for Small Molecule Agonists and Allosteric Enhancers of Human TRH Receptor: Validation Screen for Agonists (AID 493127;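 active = calcium activation more than 3 SD above the typical response in the agonist read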;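 note: intracellular calcium rise by fluo-8 fluorescence before TRH EC20 addition; 0% is about no effect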). The settings on record: TRH receptor agonist cell assay; at 2 µM; stronger effect = higher value. Summed up:
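Kinetic fluorescence assay of agonist-induced calcium release: overnight-plated TRHR cells, room-temperature fluo-8 loading, baseline then compound addition with per-second reads.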

The nature of experiment [14]: Nrf2 qHTS screen for inhibitors: Validation (AID 493153; active = well fitted inhibition curve with a large enough effect in the main read-out, with a control signal flat, not every such curve was filed as active). As to conditions: Potency: luciferase luminescence; viability change: measured here: cytotoxicity max response. Put shortly: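 In this counterscreened reporter format, each well gives two signals: CellTiter-Fluor fluorescence for cytotoxicity and ARE-luciferase luminescence for Nrf2 function. A549 ARE_Fluc cells in 5% FBS OPTI-MEM were exposed to compound titrations for 18-24 h.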

Experiment [15] is described as follows: qHTS for Inhibitors of Cell Surface uPA Generation: Validation Assay (AID 493164).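 Note: RAW 264.7 macrophage cells exposed to compound for 18 h; 0% is about no effect.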 Put shortly: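 Compounds are titrated over seven points (2.45 nM–38.3 uM final) onto pre-plated RAW 264.7 cells and incubated for 18 h. Retained intracellular ATP, measured with ATP-Lite, indicates blocked lethal factor entry.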
The target of experiment [16] is Flap endonuclease 1 (Homo sapiens) (UniProt P39748). In words: qHTS Validation Assay for the Inhibitors of Human Flap endonuclease 1 (FEN1) (AID 488816). Note: % is set by controls: 0 for no effect and ±100 for the full control effect. Summed up:
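Enzyme reagent 10 nM; cpds pinned; 15 min RT preinc.; substrate 50 nM final; reads t=0 and 15 min; no-enzyme buffer wells as neg. control; normalized data, 4-parameter Hill fit.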

The target of experiment [17] is Methanococcus maripaludis chaperonin (MmCpn) (UniProt Q6LX38). In words: High-Throughput Screening for Modulators of Cytosolic Chaperonin Activity: MmCpn Primary Screen (AID 488978).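 Note: 50 nM MmCpn enzyme hydrolysing 30 µM ATP at 37 °C; 0% is about no effect.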 Summed up:
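MmCpn (50 nM final) was preincubated with compound 5 min at RT, then 30 uM ATP (final) was added and the reaction ran 10 min at 37C. ADP produced was detected by Transcreener HTRF (ex 320 nm; em 590/665 nm).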

In experiment [18] the target is ATP-dependent 6-phosphofructokinase (Trypanosoma brucei brucei) (UniProt O15648). In words: qHTS Validation Assay to Find Inhibitors of T. brucei phosphofructokinase (AID 485368). Put shortly:
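Inhibition derived from concentration-response curves of luminescence, ranked by r2, response size and curve class; the underlying reaction used 1.25 nM PFK, 0.1 mM ATP and 0.5 mM F6P, 45 min, room temperature.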

Chromobox protein homolog 1 (Homo sapiens), sequence (P83916 whole entry, looked up): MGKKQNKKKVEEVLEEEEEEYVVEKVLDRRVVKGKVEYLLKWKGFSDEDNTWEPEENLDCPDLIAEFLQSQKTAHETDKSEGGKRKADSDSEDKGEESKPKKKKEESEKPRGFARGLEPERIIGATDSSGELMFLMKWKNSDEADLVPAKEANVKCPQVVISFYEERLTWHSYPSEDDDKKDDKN
Flap endonuclease 1 (Homo sapiens), sequence (P39748 whole entry, looked up): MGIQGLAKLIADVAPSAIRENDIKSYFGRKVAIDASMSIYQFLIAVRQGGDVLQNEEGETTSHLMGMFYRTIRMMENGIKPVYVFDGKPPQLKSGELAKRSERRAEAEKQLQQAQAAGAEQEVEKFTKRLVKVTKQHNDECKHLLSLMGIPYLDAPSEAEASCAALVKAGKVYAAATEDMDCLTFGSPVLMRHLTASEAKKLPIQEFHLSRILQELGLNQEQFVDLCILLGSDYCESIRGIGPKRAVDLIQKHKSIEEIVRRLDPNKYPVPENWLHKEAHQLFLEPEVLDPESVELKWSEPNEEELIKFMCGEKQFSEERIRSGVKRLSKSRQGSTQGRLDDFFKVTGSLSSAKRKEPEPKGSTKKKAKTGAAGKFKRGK
Methanococcus maripaludis chaperonin (MmCpn), sequence (Q6LX38 1-543): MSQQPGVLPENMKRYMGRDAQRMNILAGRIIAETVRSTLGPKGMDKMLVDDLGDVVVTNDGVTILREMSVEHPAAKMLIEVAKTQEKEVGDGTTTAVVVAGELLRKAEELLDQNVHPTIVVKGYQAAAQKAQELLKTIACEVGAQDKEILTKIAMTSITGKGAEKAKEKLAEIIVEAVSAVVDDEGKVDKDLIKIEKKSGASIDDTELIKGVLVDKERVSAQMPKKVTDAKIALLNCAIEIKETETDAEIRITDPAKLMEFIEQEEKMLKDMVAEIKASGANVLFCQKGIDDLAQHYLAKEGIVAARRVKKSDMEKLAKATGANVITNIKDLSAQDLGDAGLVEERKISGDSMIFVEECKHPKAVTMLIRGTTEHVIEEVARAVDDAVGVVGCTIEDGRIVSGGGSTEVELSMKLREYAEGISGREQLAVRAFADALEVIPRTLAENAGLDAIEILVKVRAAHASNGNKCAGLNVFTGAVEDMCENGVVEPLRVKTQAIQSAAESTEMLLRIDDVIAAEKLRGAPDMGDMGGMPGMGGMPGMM
ATPase family AAA domain-containing protein 5 (Homo sapiens), sequence (Q96QE3 whole entry, looked up, the tested form may be a part): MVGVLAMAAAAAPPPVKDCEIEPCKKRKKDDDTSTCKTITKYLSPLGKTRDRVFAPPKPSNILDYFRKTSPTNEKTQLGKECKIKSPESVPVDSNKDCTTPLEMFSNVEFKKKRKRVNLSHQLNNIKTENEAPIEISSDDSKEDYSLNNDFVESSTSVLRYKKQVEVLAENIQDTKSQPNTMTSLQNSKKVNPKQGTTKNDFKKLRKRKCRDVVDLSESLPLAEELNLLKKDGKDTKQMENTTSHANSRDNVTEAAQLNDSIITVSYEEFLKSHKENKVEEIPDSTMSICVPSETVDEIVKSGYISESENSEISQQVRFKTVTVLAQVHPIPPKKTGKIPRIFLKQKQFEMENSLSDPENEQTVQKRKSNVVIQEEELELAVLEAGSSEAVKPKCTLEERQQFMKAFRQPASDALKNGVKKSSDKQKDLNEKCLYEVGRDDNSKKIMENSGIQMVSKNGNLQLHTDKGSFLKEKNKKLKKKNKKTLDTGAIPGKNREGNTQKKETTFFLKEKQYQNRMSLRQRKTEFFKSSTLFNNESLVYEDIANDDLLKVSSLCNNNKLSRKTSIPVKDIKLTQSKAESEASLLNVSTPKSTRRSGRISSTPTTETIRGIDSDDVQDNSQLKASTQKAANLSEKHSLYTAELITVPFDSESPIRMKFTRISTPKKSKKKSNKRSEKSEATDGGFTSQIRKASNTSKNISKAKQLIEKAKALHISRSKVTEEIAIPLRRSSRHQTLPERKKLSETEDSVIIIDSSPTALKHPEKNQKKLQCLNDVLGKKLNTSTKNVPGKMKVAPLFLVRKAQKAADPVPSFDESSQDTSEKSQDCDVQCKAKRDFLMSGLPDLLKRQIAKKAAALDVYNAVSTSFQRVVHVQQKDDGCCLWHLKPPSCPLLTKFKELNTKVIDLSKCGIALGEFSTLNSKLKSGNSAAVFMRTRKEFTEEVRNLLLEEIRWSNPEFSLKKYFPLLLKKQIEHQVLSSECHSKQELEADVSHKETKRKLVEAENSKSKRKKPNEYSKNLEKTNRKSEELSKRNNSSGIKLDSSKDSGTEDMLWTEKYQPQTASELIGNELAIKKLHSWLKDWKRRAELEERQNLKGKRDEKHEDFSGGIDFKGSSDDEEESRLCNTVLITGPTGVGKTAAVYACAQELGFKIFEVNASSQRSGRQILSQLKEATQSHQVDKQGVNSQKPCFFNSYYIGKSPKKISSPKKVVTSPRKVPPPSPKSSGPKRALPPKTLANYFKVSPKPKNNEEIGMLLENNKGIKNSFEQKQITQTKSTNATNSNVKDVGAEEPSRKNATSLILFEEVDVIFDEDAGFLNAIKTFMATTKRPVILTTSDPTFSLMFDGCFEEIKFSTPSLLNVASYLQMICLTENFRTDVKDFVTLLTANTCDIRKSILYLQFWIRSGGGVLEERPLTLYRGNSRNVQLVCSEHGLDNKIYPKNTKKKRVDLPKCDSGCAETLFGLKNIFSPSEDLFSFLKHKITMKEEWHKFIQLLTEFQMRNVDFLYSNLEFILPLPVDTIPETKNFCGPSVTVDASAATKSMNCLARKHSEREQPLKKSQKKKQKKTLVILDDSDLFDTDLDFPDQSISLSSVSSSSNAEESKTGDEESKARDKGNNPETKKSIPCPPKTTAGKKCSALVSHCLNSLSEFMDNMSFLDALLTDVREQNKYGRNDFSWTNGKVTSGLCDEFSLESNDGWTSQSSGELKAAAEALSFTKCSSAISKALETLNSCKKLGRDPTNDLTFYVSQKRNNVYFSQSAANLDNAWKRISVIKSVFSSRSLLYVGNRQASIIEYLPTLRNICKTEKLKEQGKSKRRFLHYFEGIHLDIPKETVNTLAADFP
Thyrotropin-releasing hormone receptor (Homo sapiens), sequence (P34981 whole entry, looked up): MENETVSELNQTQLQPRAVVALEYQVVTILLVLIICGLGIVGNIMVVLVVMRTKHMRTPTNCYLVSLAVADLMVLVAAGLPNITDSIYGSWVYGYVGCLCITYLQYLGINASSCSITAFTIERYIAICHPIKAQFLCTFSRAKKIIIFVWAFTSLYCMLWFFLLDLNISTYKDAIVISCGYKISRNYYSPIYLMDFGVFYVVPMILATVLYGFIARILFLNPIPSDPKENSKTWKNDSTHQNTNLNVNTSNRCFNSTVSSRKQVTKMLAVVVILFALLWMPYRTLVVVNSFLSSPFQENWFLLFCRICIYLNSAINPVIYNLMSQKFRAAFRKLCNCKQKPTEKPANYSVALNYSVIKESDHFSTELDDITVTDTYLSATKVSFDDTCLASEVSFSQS

Turning to `NC(=O)NC(=O)Cc1ccccc1`, the Potency entry in [1] was “inactive”.
For `O=C(O)c1ccccn1`, the Potency entry in experiment [1] was “inactive”.
With `CNCCCC1c2ccccc2C=Cc2ccccc21`, the result in experiment [2], in [4], in experiment [8], in [9], in experiment [12] and in experiment [15] was inactive. The Potency is 14.7 µM (active) in [3] and 11.2 µM (active) in experiment [10]. Also, the Potency result in [5], in experiment [6], in [7], in [1], in [11] and in experiment [14] was “inactive” in each case. Further, the activation in experiment [13] was 7.31% (inactive). Besides, the viability change in experiment [14] came out at 4.24%.
`CC(CN1c2ccccc2Sc2ccccc21)N(C)C` (stereo not given): the result in experiment [2], in [4], in [8], in experiment [9], in [12] and in experiment [15] was inactive. The Potency entry in experiment [3], in experiment [16], in [17], in experiment [11] and in [14] was “inactive” in each case. Further, the Potency in [6] was 39.8 µM (active); in experiment [7], 39.8 µM (active); in experiment [10] it was 10 µM (active). In addition, the activation in experiment [13] is 3.12% (inactive). In addition, in experiment [14], the viability change was 5.51%.
Regarding `CC1=C(CC(=O)O)c2cc(F)ccc2/C1=C\c1ccc(S(C)=O)cc1` (stereo not given), the compound was called inactive in experiment [2], in [4], in [8], in experiment [9], in experiment [12] and in experiment [15]. Besides, the Potency entry in [3], in [16], in [6], in [17], in [10] and in experiment [1] was “inactive” each time. For the same compound, the Potency result in [11] and in experiment [14] was “inactive” each time. In addition, in experiment [14], the viability change is -1.89%.
`CNCC(O)c1ccc(O)c(O)c1` (stereo not given): the Potency result in [18], in experiment [3], in [6], in experiment [7], in [17] and in [11] was “inactive” throughout. Further, the Potency result in [14] is “inactive”. For the same compound, the result in experiment [4], in [8], in experiment [9], in [12] and in experiment [15] was inactive. Moreover, in experiment [13], the activation is 0.938% (inactive). The viability change in experiment [14] was determined as 1.42%.
Take `O=C(Oc1ccccc1C(=O)O)c1ccccc1O`: the Potency result in experiment [1] was “inactive”.
Take `CC(C)NC[C@H](O)c1ccc(O)c(O)c1`: the Potency result in experiment [18], in experiment [3], in experiment [16], in experiment [6], in [7] and in experiment [17] was “inactive” each time. Moreover, the Potency entry in experiment [10], in experiment [11] and in experiment [14] was “inactive” in each case. Besides, the outcome in experiment [4], in [8], in [12] and in experiment [15] was inactive. For the same compound, the activation in experiment [13] is -0.125% (inactive) and 0.875% (inactive). The viability change in experiment [14] is 2.86% and 6.15%.
For `CC12CCC(CC1)C(C)(C)O2`, the Potency result in [1] is “inactive”.
Turning to `NCCNCCNCCNCCN`, the Potency result in experiment [1] is “inactive”.
Still for that read-out and setting: as for `NC(CSCC(=O)O)C(=O)O` (stereo not given), the entry is “inactive”; as for `Cn1c(=O)c2c(ncn2CC2OCCO2)n(C)c1=O`, “inactive”.
Same read-out and setting: the entry for `O=c1cc[nH]c(=O)[nH]1` is “inactive”.
In the case of `CSc1ccc2c(c1)N(CCC1CCCCN1C)c1ccccc1S2` (stereo not given), the compound was classed as inactive in experiment [2], in [4], in experiment [8], in [12] and in experiment [15]. Further, the Potency entry in [5], in experiment [16], in [17] and in experiment [11] was “inactive” in each case. For the same compound, the Potency in experiment [6] is 11.2 µM (active); in experiment [7], 28.2 µM (active).
